# Test results published in paper PMC11006913.
# Substitutions are numbered along the chain they refer to.
# Experiments:
# Experiment in all cases: PBM; 200 nM protein, PBS
# Conditions in all cases: dsDNA, one strand shown
# [1] = target: HOXC10 (Homo sapiens, UniProt Q9NYD6 254-340)
# [2] = target: HOXD13 (Homo sapiens, UniProt P35453 263-343, T313R)
# [3] = target: HOXD13 (Homo sapiens, UniProt P35453 263-343)
# [4] = target: HOXC10 (Homo sapiens, UniProt Q9NYD6 254-340, K271E)
# [5] = target: HOXD13 (Homo sapiens, UniProt P35453 263-343, T313A)
# HOXD13 (Homo sapiens, UniProt P35453 263-343, T313A), sequence (P35453 263-343 T313A): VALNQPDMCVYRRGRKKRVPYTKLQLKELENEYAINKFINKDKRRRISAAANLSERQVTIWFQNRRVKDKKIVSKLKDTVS
# [6] = target: ALX4 (Homo sapiens, UniProt Q9H161 200-286, Q225E)
# ALX4, sequence (Q9H161 200-286 Q225E): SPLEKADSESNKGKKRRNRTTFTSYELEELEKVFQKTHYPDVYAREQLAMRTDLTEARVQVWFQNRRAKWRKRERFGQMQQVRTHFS
# [7] = target: HOXC9 (Homo sapiens, UniProt P31274 178-260, R222W)
# HOXC9, sequence (P31274 178-260 R222W): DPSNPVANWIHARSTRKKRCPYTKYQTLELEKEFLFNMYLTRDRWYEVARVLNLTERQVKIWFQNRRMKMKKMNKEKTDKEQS
# [8] = target: T1, PAX4 (Homo sapiens, UniProt O43316 9-242, R200K)
# T1 sequence: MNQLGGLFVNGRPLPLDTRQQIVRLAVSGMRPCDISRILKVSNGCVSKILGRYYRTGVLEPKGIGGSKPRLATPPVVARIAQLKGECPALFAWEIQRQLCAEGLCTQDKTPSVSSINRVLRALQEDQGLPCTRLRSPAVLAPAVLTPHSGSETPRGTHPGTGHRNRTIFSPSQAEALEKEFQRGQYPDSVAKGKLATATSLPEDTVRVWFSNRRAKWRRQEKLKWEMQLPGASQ
# [9] = target: T2, PAX4 (Homo sapiens, UniProt O43316 9-242)
# T2 sequence: T1 sequence with K192R
# [10] = target: T3, PAX4 (Homo sapiens, UniProt O43316 9-242, R200Q)
# T3 sequence: T1 sequence with K192Q
# [11] = target: T4, PAX4 (Homo sapiens, UniProt O43316 9-242, F177V)
# T4 sequence: T1 sequence with F169V, K192R
# [12] = target: T5, PAX4 (Homo sapiens, UniProt O43316 9-242, F177Y)
# T5 sequence: T1 sequence with F169Y, K192R
# [13] = target: PROP1 (Homo sapiens, UniProt O75360 56-141)
# PROP1 (Homo sapiens, UniProt O75360 56-141), sequence (O75360 56-141): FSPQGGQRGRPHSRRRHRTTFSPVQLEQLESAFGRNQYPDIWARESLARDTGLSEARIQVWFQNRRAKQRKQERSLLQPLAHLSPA
# [14] = target: PROP1 (Homo sapiens, UniProt O75360 56-141, R99H)
# PROP1 (Homo sapiens, UniProt O75360 56-141, R99H), sequence (O75360 56-141 R99H): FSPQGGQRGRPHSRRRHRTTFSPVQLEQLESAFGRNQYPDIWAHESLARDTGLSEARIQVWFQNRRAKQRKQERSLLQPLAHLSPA
# [15] = target: PROP1 (Homo sapiens, UniProt O75360 56-141, F88S)
# PROP1 (Homo sapiens, UniProt O75360 56-141, F88S), sequence (O75360 56-141 F88S): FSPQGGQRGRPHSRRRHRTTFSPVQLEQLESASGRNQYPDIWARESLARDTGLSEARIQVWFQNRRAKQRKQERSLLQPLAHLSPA
# [16] = target: T6, PAX4 (Homo sapiens, UniProt O43316 9-242, R227W)
# T6 sequence: T1 sequence with K192R, R219W
# [17] = target: HOXB6 (Homo sapiens, UniProt P17509 132-218, K202E)
# HOXB6 (Homo sapiens, UniProt P17509 132-218, K202E), sequence (P17509 132-218 K202E): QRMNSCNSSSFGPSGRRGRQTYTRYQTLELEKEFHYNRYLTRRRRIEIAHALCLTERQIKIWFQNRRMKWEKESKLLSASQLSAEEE
# [18] = target: MSX2 (Homo sapiens, UniProt P35548 130-214, R199I)
# MSX2 (Homo sapiens, UniProt P35548 130-214, R199I), sequence (P35548 130-214 R199I): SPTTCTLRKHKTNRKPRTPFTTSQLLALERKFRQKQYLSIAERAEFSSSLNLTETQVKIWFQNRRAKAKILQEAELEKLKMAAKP
# [19] = target: MSX2 (Homo sapiens, UniProt P35548 130-214)
# MSX2 (Homo sapiens, UniProt P35548 130-214), sequence (P35548 130-214): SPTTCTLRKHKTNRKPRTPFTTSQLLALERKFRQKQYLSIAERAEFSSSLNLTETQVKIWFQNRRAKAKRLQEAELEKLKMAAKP
# [20] = target: MSX2 (Homo sapiens, UniProt P35548 130-214, F161Y)
# MSX2 (Homo sapiens, UniProt P35548 130-214, F161Y), sequence (P35548 130-214 F161Y): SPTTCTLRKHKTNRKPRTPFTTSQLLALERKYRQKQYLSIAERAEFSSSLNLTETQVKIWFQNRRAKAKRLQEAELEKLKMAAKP
# [21] = target: HOXB6 (Homo sapiens, UniProt P17509 132-218)
# HOXB6 (Homo sapiens, UniProt P17509 132-218), sequence (P17509 132-218): as the sequence (P17509 132-218 K202E) above, with E71K counted along it
# HOXD13 (Homo sapiens, UniProt P35453 263-343, T313R), sequence (P35453 263-343 T313R): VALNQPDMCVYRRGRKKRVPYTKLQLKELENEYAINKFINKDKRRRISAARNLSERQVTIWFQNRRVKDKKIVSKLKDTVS
# HOXC10 (Homo sapiens, UniProt Q9NYD6 254-340), sequence (Q9NYD6 254-340): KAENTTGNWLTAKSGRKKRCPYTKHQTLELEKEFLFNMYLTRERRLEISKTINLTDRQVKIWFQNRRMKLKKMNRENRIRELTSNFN
# HOXD13 (Homo sapiens, UniProt P35453 263-343), sequence (P35453 263-343): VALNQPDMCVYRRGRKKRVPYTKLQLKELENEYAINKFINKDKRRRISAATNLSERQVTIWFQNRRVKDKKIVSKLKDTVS
# HOXC10 (Homo sapiens, UniProt Q9NYD6 254-340, K271E), sequence (Q9NYD6 254-340 K271E): as the sequence (Q9NYD6 254-340) above, with K18E counted along it
sequence,measurement,setting,value
CAATATGG,binding signal,[1],"10.7 upbm affinity estimate (log intensity, higher = more binding, comparable within an allelic series)"
same,binding signal,[2],"10 upbm affinity estimate (log intensity, higher = more binding, comparable within an allelic series)"
same,binding signal,[3],"10.5 upbm affinity estimate (log intensity, higher = more binding, comparable within an allelic series)"
GTTTACGA,binding signal,[1],"12.2 upbm affinity estimate (log intensity, higher = more binding, comparable within an allelic series)"
same,binding signal,[2],"10.8 upbm affinity estimate (log intensity, higher = more binding, comparable within an allelic series)"
same,binding signal,[3],"12.1 upbm affinity estimate (log intensity, higher = more binding, comparable within an allelic series)"
same,binding signal,[4],"11.6 upbm affinity estimate (log intensity, higher = more binding, comparable within an allelic series)"
same,binding signal,[5],"11.9 upbm affinity estimate (log intensity, higher = more binding, comparable within an allelic series)"
CGTGATAA,binding signal,[1],"10.9 upbm affinity estimate (log intensity, higher = more binding, comparable within an allelic series)"
ACCAATAC,binding signal,[1],"10.6 upbm affinity estimate (log intensity, higher = more binding, comparable within an allelic series)"
CCAATAAA,binding signal,[1],"12.1 upbm affinity estimate (log intensity, higher = more binding, comparable within an allelic series)"
same,binding signal,[6],"11.4 upbm affinity estimate (log intensity, higher = more binding, comparable within an allelic series)"
same,binding signal,[2],"11.1 upbm affinity estimate (log intensity, higher = more binding, comparable within an allelic series)"
same,binding signal,[3],"12.4 upbm affinity estimate (log intensity, higher = more binding, comparable within an allelic series)"
same,binding signal,[4],"11.3 upbm affinity estimate (log intensity, higher = more binding, comparable within an allelic series)"
same,binding signal,[5],"12.2 upbm affinity estimate (log intensity, higher = more binding, comparable within an allelic series)"
same,binding signal,[7],"11.1 upbm affinity estimate (log intensity, higher = more binding, comparable within an allelic series)"
CTCCCCCC,binding signal,[1],"9.99 upbm affinity estimate (log intensity, higher = more binding, comparable within an allelic series)"
same,binding signal,[8],"9.31 upbm affinity estimate (log intensity, higher = more binding, comparable within an allelic series)"
same,binding signal,[9],"9.32 upbm affinity estimate (log intensity, higher = more binding, comparable within an allelic series)"
same,binding signal,[10],"9.28 upbm affinity estimate (log intensity, higher = more binding, comparable within an allelic series)"
same,binding signal,[11],"9.04 upbm affinity estimate (log intensity, higher = more binding, comparable within an allelic series)"
same,binding signal,[4],"9.94 upbm affinity estimate (log intensity, higher = more binding, comparable within an allelic series)"
same,binding signal,[12],"9.19 upbm affinity estimate (log intensity, higher = more binding, comparable within an allelic series)"
same,binding signal,[13],"6.67 upbm affinity estimate (log intensity, higher = more binding, comparable within an allelic series)"
same,binding signal,[14],"6.5 upbm affinity estimate (log intensity, higher = more binding, comparable within an allelic series)"
same,binding signal,[15],"5.95 upbm affinity estimate (log intensity, higher = more binding, comparable within an allelic series)"
same,binding signal,[16],"9.13 upbm affinity estimate (log intensity, higher = more binding, comparable within an allelic series)"
GGAGGCCC,binding signal,[1],"10 upbm affinity estimate (log intensity, higher = more binding, comparable within an allelic series)"
same,binding signal,[2],"9.34 upbm affinity estimate (log intensity, higher = more binding, comparable within an allelic series)"
same,binding signal,[3],"9.46 upbm affinity estimate (log intensity, higher = more binding, comparable within an allelic series)"
same,binding signal,[4],"9.99 upbm affinity estimate (log intensity, higher = more binding, comparable within an allelic series)"
same,binding signal,[5],"9.59 upbm affinity estimate (log intensity, higher = more binding, comparable within an allelic series)"
GGCTAGCC,binding signal,[1],"9.92 upbm affinity estimate (log intensity, higher = more binding, comparable within an allelic series)"
same,binding signal,[17],"8.91 upbm affinity estimate (log intensity, higher = more binding, comparable within an allelic series)"
same,binding signal,[18],"9.46 upbm affinity estimate (log intensity, higher = more binding, comparable within an allelic series)"
same,binding signal,[2],"9.4 upbm affinity estimate (log intensity, higher = more binding, comparable within an allelic series)"
same,binding signal,[3],"9.37 upbm affinity estimate (log intensity, higher = more binding, comparable within an allelic series)"
same,binding signal,[4],"9.98 upbm affinity estimate (log intensity, higher = more binding, comparable within an allelic series)"
same,binding signal,[19],"9.52 upbm affinity estimate (log intensity, higher = more binding, comparable within an allelic series)"
same,binding signal,[5],"9.39 upbm affinity estimate (log intensity, higher = more binding, comparable within an allelic series)"
same,binding signal,[20],"9.51 upbm affinity estimate (log intensity, higher = more binding, comparable within an allelic series)"
same,binding signal,[21],"8.87 upbm affinity estimate (log intensity, higher = more binding, comparable within an allelic series)"
AGGGCGGA,binding signal,[1],"9.89 upbm affinity estimate (log intensity, higher = more binding, comparable within an allelic series)"
same,binding signal,[2],"9.35 upbm affinity estimate (log intensity, higher = more binding, comparable within an allelic series)"
same,binding signal,[3],"9.36 upbm affinity estimate (log intensity, higher = more binding, comparable within an allelic series)"
same,binding signal,[4],"9.9 upbm affinity estimate (log intensity, higher = more binding, comparable within an allelic series)"
same,binding signal,[5],"9.37 upbm affinity estimate (log intensity, higher = more binding, comparable within an allelic series)"
